# Assay results as given in PubChem BioAssay (Tox21).
# “And” between values parts separate entries of the source, which are not always exact repeats. Equal entries are not always repeated. Results filed as inconclusive are left out. Entries that show only a call come without a potency. The source holds several records for some structures; these can differ, active in one and inactive in another. The source made the active and inactive calls. Unless noted, the call rests on the fitted dose curve; in most records, active means well fitted curve in the direction sought with a large enough effect in the repeat runs; inconclusive means weak or mixed curves; inactive means no such curve, though single readings can be large; an effect the other way counts as inactive or inconclusive.
# How the values were obtained:
# [1] = qHTS assay to identify small molecule antagonists of the sonic hedgehog signaling (Shh) pathway (AID 1259369; calls by dose curve; further: nearly all actives have a fitted effect of over 45% in size; further: potency means the concentration at half of the fitted maximal effect)
# Outline: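 Conditioned medium drives Shh signalling in 3T3Gli1-Luc cells; compounds in DMSO co-applied, 24hr at 37 C, then luciferase luminescence.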
# [2] = target: Estrogen receptor beta (Homo sapiens) (UniProt Q92731); assay: qHTS assay to identify small molecule agonists of the estrogen receptor beta (ER-beta) signaling pathway (AID 1259377; active means well fitted activation curve with a large enough effect in the signal ratio in the repeat runs, not every such curve was filed as active; the % refers to the signal ratio)
# Outline: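 Reporter cells (HEK293T, ER-beta-UAS-bla) receive compounds or DMSO after a 6 hr pre-incubation. They then incubate 16 hr at 37C/5% CO2, and fluorescence from LiveBLAzer B/G substrate is measured after 2 hours at room temperature.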
# [3] = target: Estrogen receptor beta (Homo sapiens) (UniProt Q92731); assay: qHTS assay to identify small molecule antagonists of the estrogen receptor beta (ER-beta) signaling pathway (AID 1259378; active means well fitted inhibition curve with a large enough effect in the signal ratio in the repeat runs, not every such curve was filed as active; the % refers to the signal ratio; further: potency means the concentration at half of the fitted maximal effect)
# Outline: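 ER-beta-UAS-bla HEK293T cells in 2% charcoal-stripped FBS medium treated with compound plus 1nM final 17-beta-estradiol for 16 hr at 37C. Beta-lactamase reporter read by FRET substrate fluorescence after 2 hours at room temperature.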
# [4] = qHTS assay to identify small molecule agonists of the androgen receptor (AR) signaling pathway in the presence of an antagonist - cell viability counter screen (AID 1259379);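 further: MDA-kb2 human breast cancer cells carrying an MMTV luciferase reporter; series mostly up to about 92 µM; nearly all actives have a fitted effect of over 25% in size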
# Outline: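 A CellTiter-Fluor read-out measured viability of MDA-kb2 reporter cells (MMTV promoter with AR and GR response elements). Treatment: nilutamide 3.0uM final with compounds at 15 concentrations, 16 hr, 37C, 0% CO2.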
# [5] = qHTS assay to identify small molecule agonists of the estrogen receptor beta (ER-beta) signaling pathway - cell viability counter screen (AID 1259380); further: nearly all actives have a fitted effect of over 30% in size; further: potency means the concentration at half of the fitted maximal effect
# Outline: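 Cells used were ER-beta-UAS-bla HEK293T in medium with 2% charcoal-stripped FBS. They were treated for 16 hr at 37C. Viability came from CellTiter-Glo luminescence.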
# [6] = target: Estrogen receptor (Homo sapiens) (UniProt P03372); assay: qHTS assay to identify small molecule agonists of the estrogen receptor alpha (ER-alpha) signaling pathway in the presence of an antagonist (AID 1259383; calls by dose curve; further: top concentration of the series differs between compounds; nearly all actives have a fitted effect of over 15% in size)
# Outline: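 Using VM7Luc4E2 cells seeded 24hr before treatment, antagonist ICI-182,780 (10.0nM final) was added, followed by compounds at 15 concentrations. Plates incubated 22hr; ONE-Glo luminescence quantified reporter activity.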
# [7] = qHTS assay to identify small molecule agonists or antagonists of the thyroid stimulating hormone receptor (TSHR) signaling pathway - wild type cell line counter screen (AID 1259384; calls by dose curve)
# Outline: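 Wild-type Hek293 cells, 800/well, 18 h at 37C, then compound with Ro20-1724 for 30 min RT. cAMP by HTRF (cAMP-d2/anti-cAMP cryptate), 1 h RT, fluorescence read. 15 concentrations, triplicates.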
# [8] = target: Thyrotropin receptor (Homo sapiens) (UniProt P16473); assay: qHTS assay to identify small molecule antagonists of the thyroid stimulating hormone receptor (TSHR) signaling pathway (AID 1259385; calls by dose curve; further: nearly all actives have a fitted effect of over 20% in size)
# Outline: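 TSHR-HEK293 cells (800/well) plated 18 h, then compounds with Ro20-1724 and TSH at 1.5 ng/mL final, 30 min at room temperature. cAMP quantified by HTRF (cAMP-d2/anti-cAMP-cryptate, 1 h); 15 concentrations in triplicate.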
# [9] = qHTS assay to identify small molecule agonists of the estrogen receptor alpha (ER-alpha) signaling pathway in the presence of an antagonist - cell viability counter screen (AID 1259386);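 further: cells exposed to compounds for 22 h at 37 °C before the viability read; nearly all actives have a fitted effect of over 30% in size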; further: potency means the concentration at half of the fitted maximal effect
# Outline: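 ICI-182,780 at 10.0nM final accompanies the compound titration (15 concentrations, 22hr, 37C) on VM7Luc4E2 cells. The CellTiter-Fluor fluorescence readout runs in the same wells as the luciferase assay.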
# [10] = target: Progesterone receptor (Homo sapiens) (UniProt P06401); assay: qHTS assay to identify small molecule agonists of the progesterone receptor (PR) signaling pathway (AID 1346784; calls by dose curve; further: nearly all actives have a fitted effect of over 30% in size)
# Outline: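 Reporter assay, GripTite PR-UAS-bla HEK 293T cells: 16 hr exposure to DMSO-dissolved compounds at 37C, 5% CO2, in steroid-depleted (2% charcoal-stripped FBS) medium; beta-lactamase measured by FRET fluorescence.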
# [11] = target: Progesterone receptor (Homo sapiens) (UniProt P06401); assay: qHTS assay to identify small molecule antagonists of the progesterone receptor (PR) signaling pathway (AID 1346795; active means well fitted inhibition curve with a large enough effect in the signal ratio in the repeat runs, not every such curve was filed as active; the % refers to the signal ratio; further: potency means the concentration at half of the fitted maximal effect)
# Outline: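 Stimulus R5020 at 1 nM final; cells HEK293T PR-UAS-bla; medium with 2% charcoal-stripped FBS; compound exposure 16 hr at 37C, 5% CO2; detection by FRET beta-lactamase substrate, 2 hr, room temperature.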
# [12] = qHTS assay to identify small molecule antagonists of the progesterone receptor (PR) signaling pathway - cell viability counter screen (AID 1346798); further: series mostly up to about 92 µM; nearly all actives have a fitted effect of over 50% in size
# Outline: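 In the same plates used for the beta-lactamase readout, cell viability of compound- and R5020-treated PR-UAS-bla HEK293T cells (16 hr, 37C) was assessed by CellTiter-Glo luminescence.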
# [13] = qHTS assay to identify small molecule agonists of the progesterone receptor (PR) signaling pathway - cell viability counter screen (AID 1346799; calls by dose curve; further: nearly all actives have a fitted effect of over 45% in size; further: potency means the concentration at half of the fitted maximal effect)
# Outline: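 Multiplexed viability read: CellTiter-Glo luminescence, 30 min RT, following LiveBLAzer FRET measurement on PR-UAS-bla HEK293T cells exposed to compounds 16 hr.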
# [14] = qHTS assay to identify small molecule antagonists of the TGF-beta/Smad signaling pathway - cell viability counter screen (AID 1346824); further: nearly all actives have a fitted effect of over 50% in size
# Outline: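 SBE-bla HEK 293T cells, incubated overnight, then compound plus 0.25 ng/mL TGF-beta1 (stock added) for 5 hr at 37 C. Viability was read in the same wells by CellTiter-Glo luminescence after 30 min at room temperature.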
# [15] = qHTS assay to identify small molecule agonists of the TGF-beta/Smad signaling pathway - cell viability counter screen (AID 1346829); further: top concentration of the series differs between compounds; nearly all actives have a fitted effect of over 45% in size
# Outline: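 After overnight seating at 37 C and 5% CO2, reporter cells got compounds for 5 hr and FRET substrate for 2 hr; cell viability then came from CellTiter-Glo luminescence.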
# [16] = qHTS assay to identify small molecule agonists of the TGF-beta/Smad signaling pathway (AID 1346859; active means well fitted activation curve with a large enough effect in the signal ratio in the repeat runs, not every such curve was filed as active; the % refers to the signal ratio; further: series mostly up to about 77 µM)
# Outline: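 Screening used HEK 293T SBE-bla cells at 4,000/well. Test agents: 5 hr, 37 C. Detection: FRET substrate, 2 hr RT, then excitation 405 nm with emissions at 460 and 530 nm.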
# [17] = target: Thyrotropin-releasing hormone receptor (Homo sapiens) (UniProt P34981); assay: qHTS assay to identify small molecule antagonists of the thyrotropin-releasing hormone receptor (TRHR) signaling pathway (AID 1346877; active means well fitted inhibition curve with a large enough effect in the repeat runs, not every such curve was filed as active; further: series mostly up to about 51 µM)
# Outline: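 Screening used HEK293 cells engineered with TRHR, with a brief 5 min room-temperature compound exposure preceding addition of TRH to 1 nM. The read-out was kinetic calcium-dye fluorescence, concentration-response from 15 doses in triplicate.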
# [18] = qHTS assay to identify small molecule antagonists of the estrogen receptor beta (ER-beta) signaling pathway - cell viability counter screen (AID 1259382); further: series mostly up to about 92 µM; nearly all actives have a fitted effect of over 55% in size
# Outline: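 Agonist-stimulated (1nM E2) ER-beta-UAS-bla HEK293T cells are incubated with library compounds for 16 hr at 37C. Cell viability is then assessed in the reporter-assay wells by adding CellTiter-Glo and reading luminescence after 30 min.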
# [19] = target: Thyrotropin-releasing hormone receptor (Homo sapiens) (UniProt P34981); assay: qHTS assay to identify small molecule agonists of the thyrotropin-releasing hormone receptor (TRHR) signaling pathway (AID 1346891; calls by dose curve; further: series mostly up to about 58 µM)
# Outline: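 Readout was intracellular calcium fluorescence in TRHR-Hek293 cells. Cells were incubated 18 h, dye-loaded 2 h at 37 °C, and treated with compound in agonist mode.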
# [20] = target: Androgen receptor (Homo sapiens) (UniProt P10275); assay: qHTS assay to identify small molecule agonists of the androgen receptor (AR) signaling pathway in the presence of an antagonist (AID 1259381; calls by dose curve; further: nearly all actives have a fitted effect of over 15% in size)
# Outline: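 Using human MDA-kb2 cells with an MMTV promoter–luciferase construct (AR and GR response elements), agonist activity is scored under 3.0uM nilutamide (final) co-treatment; 16hr incubation, 37C, luminescence readout via ONE-Glo.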
# Sequence of Progesterone receptor (Homo sapiens) (P06401 whole entry, looked up): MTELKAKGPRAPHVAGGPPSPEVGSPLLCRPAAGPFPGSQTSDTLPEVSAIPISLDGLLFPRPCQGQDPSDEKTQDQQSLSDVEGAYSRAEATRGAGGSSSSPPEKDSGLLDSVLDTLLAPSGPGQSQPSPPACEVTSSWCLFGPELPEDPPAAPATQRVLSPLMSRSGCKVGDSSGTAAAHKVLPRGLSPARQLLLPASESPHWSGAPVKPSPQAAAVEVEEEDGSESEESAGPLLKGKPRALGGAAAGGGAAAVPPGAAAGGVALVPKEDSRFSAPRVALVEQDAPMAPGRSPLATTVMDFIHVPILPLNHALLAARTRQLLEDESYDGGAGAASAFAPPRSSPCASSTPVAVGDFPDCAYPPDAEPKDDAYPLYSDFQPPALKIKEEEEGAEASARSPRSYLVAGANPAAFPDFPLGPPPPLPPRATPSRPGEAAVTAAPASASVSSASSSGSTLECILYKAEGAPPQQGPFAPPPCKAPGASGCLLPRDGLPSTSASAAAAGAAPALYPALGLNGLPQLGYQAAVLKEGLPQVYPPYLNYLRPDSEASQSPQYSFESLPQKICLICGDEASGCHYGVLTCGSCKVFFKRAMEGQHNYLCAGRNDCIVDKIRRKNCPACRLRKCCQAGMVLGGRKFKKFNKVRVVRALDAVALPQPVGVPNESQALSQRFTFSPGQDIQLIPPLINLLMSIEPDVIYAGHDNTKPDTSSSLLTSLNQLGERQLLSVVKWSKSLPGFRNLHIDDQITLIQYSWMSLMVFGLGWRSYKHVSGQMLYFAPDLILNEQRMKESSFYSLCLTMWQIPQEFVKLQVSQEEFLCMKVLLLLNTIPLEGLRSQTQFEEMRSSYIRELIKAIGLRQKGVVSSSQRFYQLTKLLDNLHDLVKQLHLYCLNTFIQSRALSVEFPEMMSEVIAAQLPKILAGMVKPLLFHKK
# Sequence of Estrogen receptor (Homo sapiens) (P03372 whole entry, looked up): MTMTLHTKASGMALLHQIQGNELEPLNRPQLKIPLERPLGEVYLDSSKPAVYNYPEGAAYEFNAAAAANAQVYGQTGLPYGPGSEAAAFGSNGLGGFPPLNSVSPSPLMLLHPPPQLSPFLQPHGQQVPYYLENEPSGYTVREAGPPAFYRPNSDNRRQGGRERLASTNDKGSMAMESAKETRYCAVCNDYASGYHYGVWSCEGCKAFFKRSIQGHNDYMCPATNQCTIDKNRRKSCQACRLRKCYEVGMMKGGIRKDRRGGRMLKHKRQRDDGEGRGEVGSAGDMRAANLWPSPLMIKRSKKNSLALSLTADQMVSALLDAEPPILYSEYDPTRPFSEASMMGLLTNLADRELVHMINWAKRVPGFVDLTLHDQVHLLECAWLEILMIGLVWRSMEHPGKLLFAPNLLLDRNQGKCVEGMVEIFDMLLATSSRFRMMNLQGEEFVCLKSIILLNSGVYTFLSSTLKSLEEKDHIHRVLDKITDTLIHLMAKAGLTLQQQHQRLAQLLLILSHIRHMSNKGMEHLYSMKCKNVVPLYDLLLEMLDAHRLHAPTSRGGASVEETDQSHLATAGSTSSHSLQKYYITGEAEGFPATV
# Sequence of Thyrotropin-releasing hormone receptor (Homo sapiens) (P34981 whole entry, looked up): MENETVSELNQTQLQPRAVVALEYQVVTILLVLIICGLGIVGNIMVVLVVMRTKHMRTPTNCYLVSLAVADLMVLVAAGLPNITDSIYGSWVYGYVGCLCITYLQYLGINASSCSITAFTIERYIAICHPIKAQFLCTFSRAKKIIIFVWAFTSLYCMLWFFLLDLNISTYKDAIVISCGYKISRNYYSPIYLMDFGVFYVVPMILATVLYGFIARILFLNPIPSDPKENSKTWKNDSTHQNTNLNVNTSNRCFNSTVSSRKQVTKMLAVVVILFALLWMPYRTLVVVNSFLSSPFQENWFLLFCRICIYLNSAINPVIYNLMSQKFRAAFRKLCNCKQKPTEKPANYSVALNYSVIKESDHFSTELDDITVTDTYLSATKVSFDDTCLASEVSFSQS
# Sequence of Thyrotropin receptor (Homo sapiens) (P16473 whole entry, looked up): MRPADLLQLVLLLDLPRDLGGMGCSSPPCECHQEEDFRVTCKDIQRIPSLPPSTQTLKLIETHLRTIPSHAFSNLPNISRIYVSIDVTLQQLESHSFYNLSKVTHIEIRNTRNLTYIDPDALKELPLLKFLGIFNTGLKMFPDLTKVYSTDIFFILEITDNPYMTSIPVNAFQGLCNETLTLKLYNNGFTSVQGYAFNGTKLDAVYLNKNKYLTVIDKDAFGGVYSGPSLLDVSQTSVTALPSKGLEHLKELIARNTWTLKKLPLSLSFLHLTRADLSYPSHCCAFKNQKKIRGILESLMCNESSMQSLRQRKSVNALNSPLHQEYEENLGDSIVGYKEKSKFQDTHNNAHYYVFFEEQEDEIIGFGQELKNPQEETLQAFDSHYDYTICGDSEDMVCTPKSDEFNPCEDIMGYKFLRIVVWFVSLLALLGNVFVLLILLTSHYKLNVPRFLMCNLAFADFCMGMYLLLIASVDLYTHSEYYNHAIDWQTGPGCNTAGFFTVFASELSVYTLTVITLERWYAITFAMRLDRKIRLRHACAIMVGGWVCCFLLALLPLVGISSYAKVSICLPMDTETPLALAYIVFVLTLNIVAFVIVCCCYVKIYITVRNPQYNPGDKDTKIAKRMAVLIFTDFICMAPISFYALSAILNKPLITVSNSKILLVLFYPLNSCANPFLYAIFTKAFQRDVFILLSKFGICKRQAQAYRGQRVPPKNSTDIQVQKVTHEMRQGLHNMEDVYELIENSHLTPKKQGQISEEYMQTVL
# Sequence of Androgen receptor (Homo sapiens) (P10275 whole entry, looked up): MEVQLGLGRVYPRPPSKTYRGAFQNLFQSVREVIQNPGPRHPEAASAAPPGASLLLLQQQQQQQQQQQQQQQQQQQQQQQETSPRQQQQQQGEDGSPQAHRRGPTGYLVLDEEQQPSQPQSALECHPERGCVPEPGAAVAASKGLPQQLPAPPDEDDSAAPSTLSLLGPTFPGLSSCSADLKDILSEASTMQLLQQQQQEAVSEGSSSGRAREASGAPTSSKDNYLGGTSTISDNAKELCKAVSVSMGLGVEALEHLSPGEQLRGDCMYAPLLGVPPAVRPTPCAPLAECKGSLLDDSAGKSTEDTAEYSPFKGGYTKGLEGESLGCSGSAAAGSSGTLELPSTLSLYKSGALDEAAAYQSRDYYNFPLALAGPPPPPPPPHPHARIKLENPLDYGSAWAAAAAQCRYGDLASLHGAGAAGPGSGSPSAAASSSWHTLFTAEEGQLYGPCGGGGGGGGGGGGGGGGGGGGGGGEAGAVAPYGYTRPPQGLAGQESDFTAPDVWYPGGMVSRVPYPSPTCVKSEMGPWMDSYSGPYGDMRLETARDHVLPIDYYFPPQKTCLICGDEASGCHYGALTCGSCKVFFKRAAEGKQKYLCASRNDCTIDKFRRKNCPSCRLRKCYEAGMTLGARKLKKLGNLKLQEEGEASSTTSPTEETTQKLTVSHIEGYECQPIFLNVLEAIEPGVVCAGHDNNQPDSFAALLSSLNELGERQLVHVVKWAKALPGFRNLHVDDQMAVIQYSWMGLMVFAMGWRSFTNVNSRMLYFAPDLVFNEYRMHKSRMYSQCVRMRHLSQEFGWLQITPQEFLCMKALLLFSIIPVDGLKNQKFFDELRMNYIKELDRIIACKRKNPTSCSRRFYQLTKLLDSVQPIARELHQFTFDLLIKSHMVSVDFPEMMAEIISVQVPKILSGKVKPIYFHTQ
# Sequence of Estrogen receptor beta (Homo sapiens) (Q92731 whole entry, looked up): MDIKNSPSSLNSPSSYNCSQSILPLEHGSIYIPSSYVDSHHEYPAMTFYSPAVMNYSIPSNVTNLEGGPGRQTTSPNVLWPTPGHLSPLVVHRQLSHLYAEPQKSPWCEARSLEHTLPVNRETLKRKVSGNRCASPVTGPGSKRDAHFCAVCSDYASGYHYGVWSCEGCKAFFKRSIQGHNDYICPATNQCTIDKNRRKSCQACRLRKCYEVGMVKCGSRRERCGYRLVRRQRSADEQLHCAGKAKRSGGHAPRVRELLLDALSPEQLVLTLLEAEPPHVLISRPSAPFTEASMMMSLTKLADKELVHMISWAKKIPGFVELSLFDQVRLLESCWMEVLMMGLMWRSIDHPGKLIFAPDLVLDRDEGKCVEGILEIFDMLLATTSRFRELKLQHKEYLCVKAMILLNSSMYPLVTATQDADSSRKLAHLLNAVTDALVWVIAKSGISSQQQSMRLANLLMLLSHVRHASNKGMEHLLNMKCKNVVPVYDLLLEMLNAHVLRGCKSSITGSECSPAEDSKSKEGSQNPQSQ
SMILES,Potency [1],Potency [2],Potency [3],Potency [4],Potency [5],Potency [6],outcome [7],Potency [8],Potency [9],Potency [10],Potency [11],Potency [12],Potency [13],Potency [14],Potency [15],outcome [16],Potency [17],Potency [18],Potency [19],Potency [20]
CCC(Cl)CCl (stereo not given),inactive,inactive,inactive,inactive,inactive,inactive,inactive,inactive,inactive,inactive,inactive,inactive,inactive,inactive,inactive,inactive,inactive,–,–,–
CN1C(=O)NC(=O)C(C)(C2=CCCCC2)C1=O (stereo not given),inactive,inactive,inactive,inactive,inactive,–,–,inactive,inactive,inactive,inactive,inactive,inactive,inactive,inactive,inactive,inactive,inactive,inactive,–
CC(C)(CCl)C(=O)Cl,12.2 µM (active),inactive,inactive,inactive,inactive,–,inactive,inactive,inactive,inactive,inactive,–,48.5 µM (active),inactive,inactive,inactive,inactive,inactive,inactive,–
Cc1ccccc1CCl,inactive,inactive,inactive,inactive,inactive,–,–,–,inactive,inactive,inactive,inactive,inactive,inactive,inactive,inactive,inactive,inactive,inactive,–
C=CC(=O)OC(C)(C)C,inactive,inactive,inactive,inactive,inactive,–,–,inactive,inactive,–,–,inactive,inactive,–,inactive,inactive,inactive,inactive,inactive,–
CC(C)N(CCC(C(N)=O)(c1ccccc1)c1ccccn1)C(C)C (stereo not given),inactive,inactive,inactive,inactive,inactive,–,inactive,inactive,inactive,inactive,inactive,inactive,inactive,inactive,inactive,inactive,–,–,–,–
C=C(C#N)CCC#N,inactive,inactive,inactive,inactive,inactive,inactive,inactive,inactive,inactive,inactive,inactive,inactive,inactive,inactive,inactive,inactive,inactive,–,–,–
CN(C)c1ccc(N(C)C)cc1,inactive,inactive,–,inactive,–,inactive,inactive,–,–,inactive,inactive,inactive,–,inactive,inactive,inactive,–,–,–,–
CCc1ccc(C(=O)NN(C(=O)c2cc(C)cc(C)c2)C(C)(C)C)cc1,inactive,inactive,–,inactive,inactive,inactive,–,inactive,5.45 µM (active),inactive,–,inactive,–,inactive,inactive,inactive,inactive,–,–,–
C=CC(=O)OCC(C)O (stereo not given),inactive,inactive,–,inactive,inactive,inactive,–,inactive,inactive,inactive,inactive,inactive,inactive,inactive,inactive,inactive,inactive,inactive,inactive,–
O=C(NC(=O)c1c(F)cccc1F)Nc1cc(Cl)c(Oc2ncc(C(F)(F)F)cc2Cl)c(Cl)c1,23.3 µM (active),inactive,–,–,–,inactive,inactive,inactive,inactive,inactive,–,inactive,inactive,inactive,inactive,–,inactive,inactive,inactive,inactive
CC(=O)c1cc2c(cc1C)C(C)(C)C(C)CC2(C)C (stereo not given),inactive,inactive,–,inactive,61.1 µM (active),–,inactive,–,inactive,inactive,–,inactive,–,inactive,inactive,inactive,inactive,inactive,inactive,–
O=C(O)C(F)(F)C(F)(F)C(F)(F)C(F)(F)C(F)(F)C(F)(F)C(F)(F)C(F)(F)C(F)(F)C(F)(F)F,inactive,inactive,inactive,inactive,–,–,–,–,inactive,–,inactive,inactive,–,inactive,inactive,inactive,inactive,inactive,inactive,–
Cl/C=C\C[N+]12CN3CN(CN(C3)C1)C2,inactive,inactive,inactive,–,inactive,inactive,–,inactive,inactive,inactive,inactive,inactive,inactive,inactive,inactive,inactive,inactive,inactive,inactive,inactive
S=C=NCc1ccccc1,inactive,inactive,49.1 µM (active),–,–,–,inactive,inactive,inactive,–,–,–,inactive,inactive,inactive,inactive,–,inactive,–,inactive
CCCCC(CC)COP(=O)(Oc1ccccc1)Oc1ccccc1 (stereo not given),inactive,inactive,–,inactive,–,inactive,–,inactive,inactive,inactive,–,inactive,inactive,inactive,inactive,inactive,inactive,inactive,inactive,inactive
C=CCN1CC[C@]23c4c5ccc(O)c4O[C@H]2C(=O)CC[C@@]3(O)[C@H]1C5,inactive,inactive,–,inactive,inactive,–,inactive,inactive,inactive,inactive,inactive,inactive,inactive,inactive,inactive,inactive,–,–,–,–
CC[C@H]1C[C@H]2[C@@H]3CCC4=CC(=O)CC[C@@H]4[C@H]3CC[C@]2(C)[C@H]1O,inactive,inactive,–,inactive,inactive,inactive,inactive,inactive,inactive,–,–,inactive,–,inactive,inactive,inactive,–,–,–,–
Nc1ccc([N+](=O)[O-])cc1[N+](=O)[O-],inactive,inactive,inactive,–,inactive,inactive,inactive,inactive,53.1 µM (active),inactive,–,inactive,inactive,inactive,inactive,inactive,–,inactive,inactive,inactive
C=CCOC(C)=O,inactive,inactive,–,inactive,inactive,inactive,inactive,inactive,inactive,inactive,1.91 µM (active),inactive,inactive,inactive,inactive,inactive,inactive,inactive,inactive,inactive
OC(c1ccc(Cl)cc1)(c1ccc(Cl)cc1)c1cccnc1,30.6 µM (active),inactive,38.6 µM (active),–,inactive,inactive,inactive,–,inactive,inactive,17.2 µM (active),–,–,inactive,–,inactive,inactive,inactive,inactive,inactive
C[C@H]1CNCCc2ccc(Cl)cc21,inactive,inactive,inactive,inactive,–,inactive,inactive,inactive,inactive,inactive,inactive,inactive,–,inactive,inactive,inactive,inactive,–,inactive,–
CCCCOC(=O)c1ccccc1C(=O)OCc1ccccc1,inactive and 19.3 µM (active),inactive,6.1 µM (active) and 9.15 µM (active),inactive,–,–,inactive,inactive,inactive,inactive,–,inactive,inactive,inactive,inactive,inactive,–,–,inactive,–
O=C(O)c1ccccc1C(=O)Nc1cccc2ccccc12,inactive,inactive,inactive,inactive,–,–,inactive,inactive,inactive,inactive,inactive,inactive,inactive,inactive,inactive,inactive,inactive,–,–,–
CCOP(=S)(OCC)Oc1cc(Cl)c(Br)cc1Cl,inactive,inactive,–,inactive,inactive,inactive,–,inactive,inactive,inactive,–,inactive,inactive,–,inactive,inactive,–,inactive,–,inactive
CC1Sc2c(C(=O)O)c(=O)c3cc(F)c(N4CCNCC4)cc3n21 (stereo not given),inactive,inactive,–,inactive,inactive,inactive,inactive,inactive,inactive,inactive,inactive,inactive,inactive,inactive,inactive,inactive,inactive,inactive,inactive,inactive
CC(C)(Cl)[N+](=O)[O-],inactive,inactive,–,inactive,inactive,–,inactive,inactive,inactive,inactive,–,inactive,–,inactive,inactive,–,–,inactive,inactive,–
